The text below walks through data of PubChem BioAssay (NCI).

About 83,000 compounds went through this panel and 20% of them were active in at least one assay; those are over-represented in the sample as a whole.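 Growth was measured after 48 h exposure to one concentration of compound in 96-well plates. Values under 10 count as active.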 Unmarked numbers belong to inactive results. The source made the active and inactive calls.

Test systems include SR leukemia; RPMI-8226 leukemia; OVCAR-8 ovarian; OVCAR-5 ovarian; OVCAR-4 ovarian; SK-OV-3 ovarian; IGROV1 ovarian; OVCAR-3 ovarian; HS 578T breast; NCI/ADR-RES ovarian; T-47D breast; BT-549 breast; MDA-MB-435 melanoma; SW-620 colon; MCF7 breast; HCT-116 colon; HCC-2998 colon; KM12 colon.
What all share (assay): NCI-60 one-dose screen, 48 h (100 = growth as untreated, 0 = no growth, -100 = all killed)
What all share (conditions): 10 µM unless noted

In the case of `NC(N)=NC1CCCCC1`, the growth in the test on SR leukemia is 92.6%; with RPMI-8226 leukemia, 85.6%; with OVCAR-8 ovarian, 98.5%; in the test on OVCAR-5 ovarian, 109%; with OVCAR-4 ovarian, 105%; in the test with SK-OV-3 ovarian, 107%. Besides, the growth with IGROV1 ovarian was 107%; in the test on OVCAR-3 ovarian, -50.3% (active); in the test on HS 578T breast, 107%; in the test with NCI/ADR-RES ovarian it was 98%; in the test on T-47D breast, 103%; with BT-549 breast, 105%. In addition, the growth with MDA-MB-435 melanoma is 104%; with SW-620 colon, 100%; with MCF7 breast it was 96.4%; in the test with HCT-116 colon, 98.6%; with HCC-2998 colon, 104%; with KM12 colon, -69% (active).

Regarding `COc1cc(C2CC(c3ccccc3)=NN2C=O)ccc1Oc1nc2c(c(=O)n(C)c(=O)n2C)n1C` (centres undefined), the growth is 67.4% in the test on SR leukemia; 61.1% in the test on RPMI-8226 leukemia; 91.3% in the test on OVCAR-8 ovarian; 97.6% in the test on OVCAR-5 ovarian; 65.3% in the test with OVCAR-4 ovarian; 125% in the test on SK-OV-3 ovarian. Also, the growth was 77.7% in the test on IGROV1 ovarian; 103% in the test on OVCAR-3 ovarian; 75.8% with HS 578T breast; 57.9% in the test on NCI/ADR-RES ovarian; 69.7% in the test with T-47D breast; 95.7% in the test with BT-549 breast. Besides, the growth is 56.8% with MDA-MB-435 melanoma; 97.9% in the test with SW-620 colon; 72.3% with MCF7 breast; 79.9% with HCT-116 colon; 77.6% in the test on HCC-2998 colon; 74.7% in the test with KM12 colon.

As to `COc1cc(CN(CCC(O)N2CCCC2=O)Cc2ccc3c(c2)OCO3)cc(OC)c1OC` (centres undefined), the growth was 86.3% in the test with SR leukemia; 98.7% with RPMI-8226 leukemia; 100% in the test with OVCAR-8 ovarian; 98.5% with OVCAR-5 ovarian; 108% in the test with OVCAR-4 ovarian; 102% with SK-OV-3 ovarian. Besides, the growth is 95% in the test on IGROV1 ovarian; 105% in the test with OVCAR-3 ovarian; 103% with HS 578T breast; 103% with NCI/ADR-RES ovarian; 96% in the test on T-47D breast; 101% in the test on BT-549 breast. The growth in the test on MDA-MB-435 melanoma was 103%; in the test on SW-620 colon it was 108%; with MCF7 breast, 96.8%; with HCT-116 colon, 92.4%; in the test on HCC-2998 colon, 113%; with KM12 colon it was 105%.

Take `COc1cc(OC)c(Cl)cc1N`: the growth was 109% with SR leukemia; 104% in the test with RPMI-8226 leukemia; 104% with OVCAR-8 ovarian; 111% in the test on OVCAR-5 ovarian; 109% with OVCAR-4 ovarian; 100% in the test on SK-OV-3 ovarian. Moreover, the growth with IGROV1 ovarian was 114%; in the test on OVCAR-3 ovarian, 103%; in the test with HS 578T breast, 77.9%; with NCI/ADR-RES ovarian, 109%; with T-47D breast it was 98.8%; in the test on BT-549 breast it was 123%. Also, the growth is 98.2% in the test on MDA-MB-435 melanoma; 102% in the test on SW-620 colon; 95.5% with MCF7 breast; 106% in the test with HCT-116 colon; 106% in the test on HCC-2998 colon; 107% in the test on KM12 colon.

Turning to `CCCCCCCCCCCCCCCCCC(=O)[O][Sn]([CH2]CCC)([CH2]CCC)[CH2]CCC`, the growth was 15.8% in the test with SR leukemia; -30.8% (active) with RPMI-8226 leukemia; -57% (active) in the test on OVCAR-8 ovarian; -71.1% (active) with OVCAR-5 ovarian; -98% (active) with OVCAR-4 ovarian; -96.2% (active) with SK-OV-3 ovarian. In addition, the growth is -88.7% (active) in the test on IGROV1 ovarian; -100% (active) with OVCAR-3 ovarian; -8.64% (active) in the test on HS 578T breast; -86.6% (active) in the test with NCI/ADR-RES ovarian; -78.9% (active) with T-47D breast; -94.3% (active) in the test on BT-549 breast. Besides, the growth was -87.2% (active) with MDA-MB-435 melanoma; -83.6% (active) in the test with SW-620 colon; -93.1% (active) in the test on MCF7 breast; -96.2% (active) in the test with HCT-116 colon; -99.1% (active) in the test with HCC-2998 colon; -96.2% (active) in the test on KM12 colon.

Turning to `N#CCCn1cnc2c(N)ncnc21`, the growth with SR leukemia was 98%; with RPMI-8226 leukemia it was 101%; in the test on OVCAR-8 ovarian, 96.5%; with OVCAR-5 ovarian, 98.4%; with OVCAR-4 ovarian it was 107%; with SK-OV-3 ovarian it was 99.6%. Moreover, the growth in the test with IGROV1 ovarian was 125%; in the test with OVCAR-3 ovarian it was 109%; with HS 578T breast, 99.5%; in the test on NCI/ADR-RES ovarian, 109%; in the test with T-47D breast, 95.4%; with BT-549 breast it was 103%. For the same molecule, the growth in the test on MDA-MB-435 melanoma is 102%; in the test on SW-620 colon, 102%; with MCF7 breast, 97.1%; in the test with HCT-116 colon, 99.1%; in the test with HCC-2998 colon, 113%; in the test with KM12 colon it was 106%.

With `COc1cc(C2CC(c3ccc(Cl)cc3)=NN2C=O)ccc1Oc1ccnc2cc(Cl)ccc12` (centres undefined), the growth in the test with SR leukemia was 63.2%; with RPMI-8226 leukemia, 65.1%; with OVCAR-8 ovarian, 44.6%; with OVCAR-5 ovarian, 92.7%; in the test on OVCAR-4 ovarian, 28.1%; in the test on SK-OV-3 ovarian, 60%. For the same molecule, the growth in the test with IGROV1 ovarian was 97%; in the test on OVCAR-3 ovarian it was 73.4%; in the test with HS 578T breast it was 35.5%; in the test with NCI/ADR-RES ovarian it was 76.6%; in the test on T-47D breast, 56.4%; in the test on BT-549 breast it was 94.7%. Also, the growth was 73.3% with MDA-MB-435 melanoma; 84.5% in the test with SW-620 colon; 53.4% with MCF7 breast; 49.2% with HCT-116 colon; 72.8% in the test with HCC-2998 colon; 76.2% with KM12 colon.

For `COc1cc(C2CC(=O)Nc3c2cnn3C)cc(OC)c1OC` (centres undefined), the growth is 103% in the test on SR leukemia; 112% in the test with RPMI-8226 leukemia; 103% with OVCAR-8 ovarian; 109% in the test on OVCAR-5 ovarian; 113% with OVCAR-4 ovarian; 95.1% in the test on SK-OV-3 ovarian. Also, the growth in the test on IGROV1 ovarian was 108%; with OVCAR-3 ovarian, 106%; in the test with HS 578T breast, 111%; in the test with NCI/ADR-RES ovarian, 105%; in the test with T-47D breast it was 96.1%; in the test on BT-549 breast, 99.4%. Also, the growth in the test on MDA-MB-435 melanoma was 105%; with SW-620 colon, 108%; with MCF7 breast, 97.1%; in the test on HCT-116 colon it was 100%; in the test on HCC-2998 colon, 108%; in the test with KM12 colon it was 105%.
